# This is one part of a sample in which hits are shown more often than they occur.
# GluA2 TARP mod: modulates AMPAR-stargazin complexes | calls only at 30 µM | 40,000 tested, 3.5% active | HEK293 GluA2+stargazin, membrane potential dye (FDSS), glutamate EC50; hits were called plate by plate, in both directions;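 active means any of four per-well response measures lying three or more SD from its plate-wide compound average, in either direction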
# GIRK2 act: GIRK2 channel activators by thallium flux. P48051. activation (% efficacy), % for hits at 37.5 µM. HEK293 GIRK2/NPY4 cells, thallium flux fluorescence. 34,000 tested, under 10 active;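 active means primary screen hit, no activity in plain HEK293 cells, and in GIRK2-only cells above 5% efficacy rising with concentration; inactive means the rest, including fluorescent compounds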;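 further: efficacy is normalized control-subtracted fluorescence 15 s after thallium addition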
# Target sequence (P48051 whole entry, looked up): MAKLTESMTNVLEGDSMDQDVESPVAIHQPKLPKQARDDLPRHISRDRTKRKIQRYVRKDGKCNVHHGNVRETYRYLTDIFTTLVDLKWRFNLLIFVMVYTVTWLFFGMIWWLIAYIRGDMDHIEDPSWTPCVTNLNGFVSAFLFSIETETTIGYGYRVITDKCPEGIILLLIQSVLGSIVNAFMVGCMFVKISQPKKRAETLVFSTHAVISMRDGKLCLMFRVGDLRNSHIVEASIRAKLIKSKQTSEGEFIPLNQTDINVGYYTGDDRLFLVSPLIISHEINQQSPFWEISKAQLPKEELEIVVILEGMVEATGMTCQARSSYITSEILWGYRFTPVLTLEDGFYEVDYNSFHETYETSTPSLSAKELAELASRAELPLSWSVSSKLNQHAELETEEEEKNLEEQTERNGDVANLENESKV
# * marks the source's active call; other numbers are inactive results; i = inactive; . = no result given; + = active, no number; ! = a repeat was not active.
SMILES,GluA2 TARP mod,GIRK2 act
O=C(CN1CCC(c2nc3ccccc3[nH]2)CC1)Nc1cccc(C(F)(F)F)c1,i,i
CCCOc1ccc(-c2csc(NC(=O)c3cc(C)nn3CC)n2)cc1,i,i
CCOC(=O)c1ccccc1NC(=O)Cn1cc(-c2ccccc2)c2ncn(CCOC)c(=O)c21,+,i
O=C(Nc1nc(-c2ccncc2)cs1)C1CCN(S(=O)(=O)c2cccs2)CC1,+,.
CCn1nnc2c(Nc3ccc(S(N)(=O)=O)cc3)ncnc21,i,i
Cc1cc([N+](=O)[O-])ccc1NC(=O)c1ccc(=O)n(Cc2ccc(F)cc2)c1,i,i
O=C(CCn1ccc(=O)[nH]c1=O)N1CCC(c2nnc(-c3ccco3)s2)CC1,i,i
O=C(Nc1nc(C(=O)N2CCc3ccccc3C2)co1)c1ccco1,+,i
COc1ccc(-c2ccc(=O)n(CCNS(=O)(=O)c3ccc4c(c3)CCCC4)n2)cc1,i,.
CC(C)N(C)S(=O)(=O)c1ccc(C(=O)Nc2nc(-c3ccncc3)cs2)cc1,+,i
COc1ccc(S(=O)(=O)NCC(O)(c2ccccc2)C(F)(F)F)cc1Cl (centres undefined),+,i
O=c1nc(SCc2cccc([N+](=O)[O-])c2)c2c(n1CC1CCCO1)CCC2 (centres undefined),i,i
COc1cccc(C(CNC(=O)C2(c3cccs3)CCCC2)N2CCOCC2)c1 (centres undefined),+,i
Cc1nc(NCCNS(=O)(=O)N(C)C)cc(N2CCOCC2)n1,.,i
Cn1c(=O)c2c(SCC(=O)NCc3ccccc3)ccnc2n(C)c1=O,i,i
O=C(NCCc1ccccc1)N1CCC(c2nnc(C3CC3)o2)CC1,i,.
CCOc1ccc2ccccc2c1C(=O)NCCc1ccsc1,+,i
Cc1ccc(-c2ccc(N3CCN(C(=O)Cc4cccs4)CC3)nn2)cc1,i,i
COC(=O)c1ccc(NC(=O)c2nnn(-c3ccccc3)c2C)cc1,i,i
COc1ccc(CCS(=O)(=O)NCC(O)(c2cccs2)C2CC2)cc1 (centres undefined),i,i
Cn1c(=O)c2c(nc3n2CC(c2ccc(F)cc2)=NN3CC(N)=O)n(C)c1=O,+,.
COC(=O)N1CCC(CNS(=O)(=O)c2ccc3c(c2)CCCC3)CC1,i,i
COC(=O)c1sc2ccccc2c1NC(=O)C1CCCCC1,+,.
CCOc1ccccc1-c1nc(COC(=O)c2nnn(-c3ccc(Cl)cc3)c2C)c(C)o1,+,.
COc1ccccc1NC(=O)c1nnn(-c2ccc(F)cc2)c1N,i,i
SMILES,GluA2 TARP mod,GIRK2 act
COCCNC(=O)C(=O)Nc1c2c(nn1-c1ccc(Cl)cc1)CS(=O)(=O)C2,+,.
CSc1ccc(CC(=O)Nc2nc(-c3cc([N+](=O)[O-])cs3)cs2)cc1,i,.
Cc1cccc(-n2nc3c(c2NC(=O)C(=O)NCc2ccco2)CS(=O)(=O)C3)c1,i,i
CC(C)c1nnc(C2CCN(C(=O)CCSc3ccccc3)CC2)o1,i,i
COc1ccc(F)cc1S(=O)(=O)NCCC(O)C(C)(C)C (centres undefined),+,i
CC(NC(=O)C1CCN(c2ncnc3c2sc2ncccc23)CC1)c1ccccc1 (centres undefined),.,i
COc1ccc(C)cc1NC(=O)CN1CCCN(Cc2ccccc2Cl)S1(=O)=O,i,.
CCc1nc2sc(C(c3cccc(C(F)(F)F)c3)N3CCCC(C)C3)c(O)n2n1 (centres undefined),i,i
CNC(=O)c1nsc(C(=O)NCc2ccc(OC)c(OC)c2)c1N,+,i
Cc1cc(N(C)C)nc(NCCNC(=O)c2ccc(Br)o2)n1,.,i
CCn1ccnc1N1CCN(C(=O)c2cccs2)CC1,.,i
Cc1cccc(Nc2ccc(N3CCN(C(=O)C4CCC(=O)N4)CC3)nn2)n1 (centres undefined),+,i
CNC(=O)C(=O)NCC1CCN(Cc2ccccc2)CC1,i,i
Cc1ccccc1N1C(=O)CC(c2cn(Cc3ccccc3)c3ccccc23)C1=O (centres undefined),+,.
O=C(Cc1csc(SCC(=O)c2ccccc2)n1)Nc1nc2ccccc2s1,.,i
COc1ccccc1-c1ccc(N2CCN(C(=O)Cc3cccc(C)c3)CC2)nn1,i,i
O=C(COC(=O)c1ccco1)Nc1nccs1,.,i
Cc1ccc(-c2ccc(=O)n(CCCNS(=O)(=O)c3c(C)cc(C)cc3C)n2)cc1,+,i
O=C(NCC(c1cccc2ccccc12)N1CCOCC1)c1ccc(Br)o1 (centres undefined),+,i
Cc1cc(C)c2sc(NC(=O)c3ccnn3C)nc2c1,.,i
CCOc1ccc(NC(=O)C23CC4CCC(CC(C4)C2)C3)cc1,+,.
O=C(NCC(c1cccc2ccccc12)N1CCOCC1)c1cccc(Br)c1 (centres undefined),i,i
COc1ccc(-c2coc3c4c(ccc3c2=O)OCN(c2ccc(F)cc2F)C4)cc1OC,i,i
COc1cc(NC(=O)c2ccco2)ccc1N1CCCCC1=O,i,i
CC(=O)Oc1ccc2c(c1)O/C(=C\c1ccc(C(C)C)cc1)C2=O,i,.
SMILES,GluA2 TARP mod,GIRK2 act
Cn1cccc1C(CNC(=O)c1ccc(C(F)(F)F)cc1)N1CCCC1 (centres undefined),i,i
Cc1ccc(S(=O)(=O)Nc2nc(CCC(=O)Nc3cccc(F)c3)cs2)cc1,i,i
COc1ccc(Br)cc1C1SCCN1S(=O)(=O)c1cccc(C)c1 (centres undefined),+,.
COc1ccccc1NC(=O)C(C)Sc1nnnn1-c1ccc(Cl)cc1 (centres undefined),i,.
O=c1ccc(-c2ccco2)nn1CCCNS(=O)(=O)c1ccc2c(c1)OCCO2,i,i
COc1ccc(Cc2nc3ccccc3n2CC(=O)N2CCCCCC2)cc1OC,i,i
Cc1cccc2sc(NC(=O)c3ccc(=O)n(Cc4ccc(Cl)cc4)c3)nc12,i,i
O=C(CCCS(=O)(=O)c1ccccc1)Nc1nc(-c2ccc(Br)s2)cs1,+,i
COc1cccc2sc(NC(=O)c3ccc(S(=O)(=O)C(C)C)cc3)nc12,+,i
CC(C)(C)c1ccc(OC(=O)N2CCOCC2)cc1,i,.
CC(C(=O)Nc1ccc(Br)cc1)N1C(=O)c2ccccc2S1(=O)=O (centres undefined),i,i
CCc1cccc2sc(N(CCN3CCOCC3)C(=O)c3cc(C)nn3CC)nc12,i,i
CCOC(=O)C(C)(C)Sc1nnc2n1CCN2c1ccc(F)cc1,i,.
c1ccc(-c2nnc(-c3ccncc3)o2)cc1,i,.
Cc1ccsc1C(O)CNC(=O)CCSc1ccccc1 (centres undefined),i,i
CC(C)(C)C(=O)NCC1(c2cccs2)CCCC1,.,i
C=CCN1CC(c2nc3ccccc3n2Cc2c(F)cccc2Cl)CC1=O (centres undefined),i,.
COc1ccc(S(=O)(=O)Nc2ccc3c(c2)CC(=O)N3)c(OC)c1,i,.
COc1ccc(S(=O)(=O)Nc2ccc3c(c2)N(C(=O)C2CC2)CC3)cc1,i,i
